The campaign covered roughly 5,500 compounds. About 2,000 (36%) were called active. About 18% were inconclusive and are not listed. Rule as the data show it: active = normalized growth mostly below about 0.91 (no sharp cut-off); inconclusive = no clear call, values can overlap the other calls; inactive = mostly above about 0.92. The list shows a part of the results.
Test: chemical genetic growth profiling, strain panel (AID 1159580);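 also: tested at 20 µM; growth read once vehicle control cultures reached saturation at 30 °C; 1 = growth at the plate median or of vehicle wells; lower values mean less growth of the strain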
Settings: growth OD

Measured: normalized growth

OCc1ccccc1O[C@@H]1O[C@H](CO)[C@@H](O)[C@H](O)[C@H]1O
inactive: S. cerevisiae deletion strains, locus YJR066W, strain TOR1, active compounds read low 0.94 | S. cerevisiae deletion strains, locus YKL009W, strain mrt4, active compounds read low 1.01 | S. cerevisiae deletion strains, locus YKL068W, active compounds read low 0.98 | S. cerevisiae deletion strains, locus YKL085W, strain MDH1 (second series), active compounds read low 0.973 | S. cerevisiae deletion strains, locus YKL085W, strain MDH1, active compounds read low 0.973 | S. cerevisiae deletion strains, locus YKL160W, strain elf1, active compounds read low 0.993 | S. cerevisiae deletion strains, locus YKL190W, strain CNB1, active compounds read low 0.988 | S. cerevisiae deletion strains, locus YKR001C, strain vps1, active compounds read low 0.985 | S. cerevisiae deletion strains, locus YKR026C, strain gcn3, active compounds read low 1 | S. cerevisiae deletion strains, locus YKR091W, strain srl3, active compounds read low 0.994 | S. cerevisiae deletion strains, locus YLL001W, strain dnm1, active compounds read low 0.975 | S. cerevisiae deletion strains, locus YLL026W, active compounds read low 0.999 | S. cerevisiae deletion strains, locus YLL041C, strain sdh2, active compounds read low 0.991 | S. cerevisiae deletion strains, locus YLR027C, strain aat2, active compounds read low 1 | S. cerevisiae deletion strains, locus YLR039C, strain RIC1, active compounds read low 0.936 | S. cerevisiae deletion strains, locus YLR058C, strain SHM2, active compounds read low 0.978 | S. cerevisiae deletion strains, locus YLR102C, strain apc9, active compounds read low 0.99 | S. cerevisiae deletion strains, locus YLR113W, strain HOG1, active compounds read low 1.01 | S. cerevisiae deletion strains, locus YLR221C, strain rsa3, active compounds read low 0.991 | S. cerevisiae deletion strains, locus YLR258W, strain gsy2, active compounds read low 0.977 | S. cerevisiae deletion strains, locus YLR262C, strain YPT6 (second series), active compounds read low 0.997 | S. cerevisiae deletion strains, locus YLR262C, strain YPT6, active compounds read low 0.929 | S. cerevisiae deletion strains, locus YLR268W, strain sec22, active compounds read low 0.979 | S. cerevisiae deletion strains, locus YLR320W, strain mms22, active compounds read low 0.999 | S. cerevisiae deletion strains, locus YLR330W, strain CHS5, active compounds read low 0.989 | S. cerevisiae deletion strains, locus YLR342W, strain FKS1 (second series), active compounds read low 1.06 | S. cerevisiae deletion strains, locus YLR342W, strain FKS1, active compounds read low 0.995 | S. cerevisiae deletion strains, locus YLR357W, strain rsc2, active compounds read low 1.02 | S. cerevisiae deletion strains, locus YLR370C, strain arc18, active compounds read low 0.98 | S. cerevisiae deletion strains, locus YLR371W, strain rom2, active compounds read low 0.994 | S. cerevisiae deletion strains, locus YLR384C, strain iki3, active compounds read low 0.989 | S. cerevisiae deletion strains, locus YLR418C, strain cdc73, active compounds read low 1.02 | S. cerevisiae deletion strains, locus YML016C, strain PPZ1, active compounds read low 0.988 | S. cerevisiae deletion strains, locus YML032C, strain rad52, active compounds read low 0.993 | S. cerevisiae deletion strains, locus YML120C, strain ndi1, active compounds read low 1 | S. cerevisiae deletion strains, locus YML124C, strain tub3, active compounds read low 0.992 | S. cerevisiae deletion strains, locus YMR058W, strain fet3, active compounds read low 0.999 | S. cerevisiae deletion strains, locus YMR078C, strain ctf18, active compounds read low 0.987 | S. cerevisiae deletion strains, locus YMR125W, strain sto1, active compounds read low 0.976 | S. cerevisiae deletion strains, locus YMR129W, active compounds read low 1 | S. cerevisiae deletion strains, locus YMR205C, strain PFK2, active compounds read low 1.01 | S. cerevisiae deletion strains, locus YMR223W, strain ubp8, active compounds read low 1.05 | S. cerevisiae deletion strains, locus YMR231W, strain pep5, active compounds read low 0.992 | S. cerevisiae deletion strains, locus YMR263W, strain SAP30, active compounds read low 0.992 | S. cerevisiae deletion strains, locus YMR307W, strain GAS1, active compounds read low 1.06 | S. cerevisiae deletion strains, locus YNL067W, strain RPL9B, active compounds read low 0.968 | S. cerevisiae deletion strains, locus YNL071W, strain lat1, active compounds read low 0.999 | S. cerevisiae deletion strains, locus YNL153C, strain GIM3, active compounds read low 0.951 | S. cerevisiae deletion strains, locus YNL183C, strain NPR1, active compounds read low 0.944 | S. cerevisiae deletion strains, locus YNL209W, strain ssb2, active compounds read low 0.974 | S. cerevisiae deletion strains, locus YNL233W, strain BNI4, active compounds read low 0.974 | S. cerevisiae deletion strains, locus YNL248C, strain rpa49, active compounds read low 0.986 | S. cerevisiae deletion strains, locus YNL250W, strain rad50, active compounds read low 0.99 | S. cerevisiae deletion strains, locus YNL271C, strain bni1, active compounds read low 0.98 | S. cerevisiae deletion strains, locus YNL298W, strain CLA4, active compounds read low 0.994 | S. cerevisiae deletion strains, locus YNL307C, strain MCK1, active compounds read low 0.986 | S. cerevisiae deletion strains, locus YNL322C, strain KRE1 (second series), active compounds read low 0.997 | S. cerevisiae deletion strains, locus YNL322C, strain KRE1, active compounds read low 0.991 | S. cerevisiae deletion strains, locus YNR049C, strain mso1, active compounds read low 0.978 | S. cerevisiae deletion strains, locus YNR052C, strain pop2, active compounds read low 0.998 | S. cerevisiae deletion strains, locus YOL006C, strain TOP1, active compounds read low 0.957 | S. cerevisiae deletion strains, locus YOL012C, strain htz1 1.27 | S. cerevisiae deletion strains, locus YOL147C, strain pex11, active compounds read low 1 | S. cerevisiae deletion strains, locus YOR001W, strain rrp6, active compounds read low 0.998 | S. cerevisiae deletion strains, locus YOR061W, strain CKA2, active compounds read low 0.956 | S. cerevisiae deletion strains, locus YOR069W, strain VPS5, active compounds read low 0.995 | S. cerevisiae deletion strains, locus YOR070C, strain gyp1, active compounds read low 0.995 | S. cerevisiae deletion strains, locus YOR080W, strain dia2, active compounds read low 0.991 | S. cerevisiae deletion strains, locus YOR083W, strain WHI5, active compounds read low 0.999 | S. cerevisiae deletion strains, locus YOR106W, strain vam3, active compounds read low 0.977 | S. cerevisiae deletion strains, locus YOR136W, strain idh2, active compounds read low 0.988 | S. cerevisiae deletion strains, locus YOR144C, strain elg1, active compounds read low 0.99 | S. cerevisiae deletion strains, locus YOR184W, strain ser1, active compounds read low 0.991 | S. cerevisiae deletion strains, locus YOR231W, strain MKK1, active compounds read low 1.01 | S. cerevisiae deletion strains, locus YOR265W, strain rbl2, active compounds read low 1 | S. cerevisiae deletion strains, locus YOR270C, strain vph1, active compounds read low 0.918 | S. cerevisiae deletion strains, locus YOR290C, strain snf2, active compounds read low 0.99 | S. cerevisiae deletion strains, locus YOR316C, strain cot1, active compounds read low 0.975 | S. cerevisiae deletion strains, locus YPL051W, strain arl3, active compounds read low 0.98 | S. cerevisiae deletion strains, locus YPL078C, strain atp4, active compounds read low 0.992 | S. cerevisiae deletion strains, locus YPL106C, strain sse1, active compounds read low 0.991 | S. cerevisiae deletion strains, locus YPL240C, strain hsp82, active compounds read low 0.985 | S. cerevisiae deletion strains, locus YPL241C, strain CIN2, active compounds read low 0.994 | S. cerevisiae deletion strains, locus YPL256C, strain CLN2, active compounds read low 1.03 | S. cerevisiae deletion strains, locus YPR119W, strain clb2, active compounds read low 0.98 | S. cerevisiae deletion strains, locus YPR141C, strain kar3, active compounds read low 0.973 | S. cerevisiae deletion strains, locus YPR163C, strain tif3, active compounds read low 0.992 | S. cerevisiae deletion strains, locus YPR167C, strain met16, active compounds read low 0.997 | S. cerevisiae deletion strains, strain wtn01, active compounds read low 1.01 | S. cerevisiae strains, strain wild type, active compounds read low 0.979

Source: PubChem BioAssay AID1159580 (chemical genetic matrix, 2015)
